Experimental findings from PubChem BioAssay are described below.

Test [1] is described as follows: reducers of endogenous Her2 protein level, primary screen, SKBR3 breast tumor cells, AlphaScreen, ATP viability (AID 461;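 active = Her2 level under about 52% in both replicate screens, with viability over 70% of control, limit read from the data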;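 as to Her2 level: lower value means less Her2 protein in the cells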;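 as to viability: percent of carrier control wells set as 100% viability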). As to conditions: 18-24 h, measured here: SKBR3 viability, ATP luminescence, at 10 µM.
The target in test [2] is Receptor tyrosine-protein kinase erbB-2 (Homo sapiens) (UniProt P04626). The test is described as above. As to conditions: 18-24 h, at 10 µM, stronger effect = lower value.
Chain of Receptor tyrosine-protein kinase erbB-2 (Homo sapiens) (P04626 whole entry, looked up): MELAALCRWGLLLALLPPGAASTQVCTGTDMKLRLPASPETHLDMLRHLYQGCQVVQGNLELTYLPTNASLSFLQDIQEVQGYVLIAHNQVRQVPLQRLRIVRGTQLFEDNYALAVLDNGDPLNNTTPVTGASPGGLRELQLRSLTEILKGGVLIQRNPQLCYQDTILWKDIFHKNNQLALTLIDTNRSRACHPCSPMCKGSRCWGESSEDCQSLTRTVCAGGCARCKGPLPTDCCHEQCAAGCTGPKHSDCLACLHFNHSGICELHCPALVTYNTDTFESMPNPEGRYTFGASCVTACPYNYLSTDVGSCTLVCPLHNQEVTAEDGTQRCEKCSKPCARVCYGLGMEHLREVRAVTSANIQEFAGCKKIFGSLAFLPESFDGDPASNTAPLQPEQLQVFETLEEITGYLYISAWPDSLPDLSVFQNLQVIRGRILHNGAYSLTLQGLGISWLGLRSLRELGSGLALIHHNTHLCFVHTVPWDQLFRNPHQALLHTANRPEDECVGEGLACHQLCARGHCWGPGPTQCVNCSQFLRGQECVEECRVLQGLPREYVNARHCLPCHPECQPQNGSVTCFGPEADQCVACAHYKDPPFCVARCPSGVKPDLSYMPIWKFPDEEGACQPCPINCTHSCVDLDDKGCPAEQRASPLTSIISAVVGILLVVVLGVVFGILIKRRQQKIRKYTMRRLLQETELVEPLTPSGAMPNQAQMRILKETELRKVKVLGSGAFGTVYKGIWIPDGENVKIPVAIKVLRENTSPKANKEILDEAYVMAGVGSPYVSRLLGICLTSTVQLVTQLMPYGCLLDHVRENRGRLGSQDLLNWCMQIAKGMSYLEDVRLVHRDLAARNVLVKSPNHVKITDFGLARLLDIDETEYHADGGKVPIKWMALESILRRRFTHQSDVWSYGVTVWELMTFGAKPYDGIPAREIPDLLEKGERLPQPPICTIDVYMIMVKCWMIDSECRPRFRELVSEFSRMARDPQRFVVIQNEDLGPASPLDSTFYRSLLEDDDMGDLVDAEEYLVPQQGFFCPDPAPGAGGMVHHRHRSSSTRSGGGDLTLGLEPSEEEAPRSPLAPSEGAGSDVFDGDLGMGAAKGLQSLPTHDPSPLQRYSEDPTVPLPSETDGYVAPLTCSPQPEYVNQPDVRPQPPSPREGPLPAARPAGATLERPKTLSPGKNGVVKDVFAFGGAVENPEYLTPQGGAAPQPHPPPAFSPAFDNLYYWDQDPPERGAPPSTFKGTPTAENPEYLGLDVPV
Test [3] in a line: SK-BR-3 cell growth inhibitors, pilot screen, 24 h, human (AID 572;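 active = viability at or below 10% of carrier control in both of two separate runs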;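 also: compound exposure lasted between 18 and 24 h rather than exactly 24 h; 100% = carrier-treated control wells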). As to conditions: SK-BR-3 viability, CellTiter-Glo luminescence, at 10 µM, stronger effect = lower value. A general note: ATP-based viability assays read luminescence as a measure of living cells.
Test [4] can be described thus: HUVEC growth inhibition – cell-based, human, primary screen (AID 575;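 active = viability at or below 30% in both replicate assays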;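 also: 100% = median of untreated cell wells with 0.1% DMSO on each plate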). To be noted: HUVEC proliferation, CellTiter-Glo luminescence, 72 h; at 10 µM; stronger effect = lower value.
A short description of test [5]: growth inhibitors of H69AR lung tumor, primary screen, human, duplicate replicates (AID 580;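 active = viability at or under a set limit in both replicates, limit being median viability minus 3 SD, cut at about 48% in these data, passing the limit was not always enough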;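 also: 100% = mean luminescence of untreated wells and 0% = no signal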). As to conditions: H69AR lung tumor cells viability, ATP luminescence, 72 h; at 10 µM; stronger effect = lower value.
A short description of test [6]: reversal of MRP1-mediated doxorubicin resistance, pilot screen, H69AR cells, doxorubicin co-treatment (AID 601;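 active = viability loss from added drug above about 55%, and viability with drug at most 40%, in both replicates, limit read from the data, passing the limit was not always enough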). As to conditions: CellTiter-Glo, 72 h, at 10 µM; for differential viability (reversal): stronger effect = higher value.
The nature of test [7]: 384-well plate pilot, post-Golgi transport modulator project, inhibition of yeast transport mutant growth (AID 636; in the data active = inhibition above about 31%). To be noted: absorbance 615 nm, about 18 h, stronger effect = higher value.
Test [8] is described as follows: growth suppression of yeast trafficking mutant, preliminary HTS, modulators of trafficking downstream of Golgi apparatus project, 1536-format plate, OD 615 nm (AID 637; in the data active = inhibition above about 30%). As to conditions: yeast transport mutant growth, absorbance 615 nm, 18 h; stronger effect = higher value.
Test [9] is described as follows: OD615 S. cerevisiae growth inhibition, permissive medium, pilot counter-assay, permissive growth control for S. cerevisiae lifespan shortening project (AID 705;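 active = growth inhibition above 25% in both replicates, a cutoff set 3 SD above the mean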). To be noted: OD615, 24 h, at 10 µM, stronger effect = higher value.
Test [10] is described as follows: Restrictive medium S. cerevisiae growth inhibition, OD615, pilot screen of yeast lifespan reduction project, restrictive growth control (AID 706;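 active = growth inhibition above a set limit, 3 SD over mean compound inhibition, in both replicates, cut at about 43% in these data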;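 also: modified DeaD lifespan yeast strain shifted to restrictive glucose medium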). As to conditions: OD615, 48 h, at 10 µM, stronger effect = higher value.
Test [11] is described as follows: viability gain of MRP-1-high H69AR cells under doxorubicin, pilot screen, MRP-1 activator project, CellTiter-Glo, duplicate (AID 807;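 active = viability increase at or above a cutoff of the median across tested compounds plus 3 SD, cut at about 8.5% in these data, passing the limit was not always enough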;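 also: compound pretreatment 18-22 h then 72 h combined with doxorubicin; 0% = doxorubicin alone and 100% = vehicle without doxorubicin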). To be noted: H69AR viability with doxorubicin, CellTiter-Glo luminescence; at 10 µM; stronger effect = higher value.
A short description of test [12]: growth suppression of beta-catenin knockout HCT116, pilot screen, human colon tumor cells (AID 823).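 Also: 0% = wells killed by 20 µM Hyamine and 100% = untreated DMSO cell wells.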 To be noted: CellTiter-Glo, 60 h, at 10 µM, stronger effect = lower value.
A short description of test [13]: growth suppression of PTEN-deleted HCT116, pilot screen, cell-based, HCT116 clonal line, CellTiter-Glo (AID 824;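 active = viability at or below 27.92% in each of two runs, the all-compound median minus 4 SD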;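 also: 0% = 20 µM Hyamine control and 100% = vehicle cell control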). To be noted: 60 h, at 10 µM, stronger effect = lower value.
The nature of test [14]: inhibitors of the yeast RAM network, pilot screen, dse1pr::URA3 reporter, 5-FOA selection (AID 869;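 active = inhibition over a set limit, the all-compound mean plus 3 SD, in both replicate runs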;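 also: 0% = DMSO wells with no growth and 100% = 10 µM 1-NA-PP1 with full growth; RAM network block rescues cells from 5-FOA so hits raise OD615 growth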). To be noted: S. cerevisiae dse1pr::URA3 5-FOA growth, OD615, 2 d; at 10 µM; stronger effect = higher value; strain carries analog-sensitive mutant Cbk1 kinase.
Test [15] is described as follows: RAM signaling pathway blockade in yeast – S. cerevisiae, Pdr1DBD-CYC8 efflux-inhibited sensitized strain, primary screen (AID 1298;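 active = RAM network inhibition above 8.4% in each of two replicates, 3 SD over the compound average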;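 also: 0% = DMSO untreated cells without growth and 100% = 10 µM 1-NA-PP1 full growth; higher means more yeast growth rescued from 5-FOA killing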). As to conditions: S. cerevisiae cbk1-as DSE1-URA3 strain, 5-FOA growth OD615, 2 d; at 50 µM; stronger effect = higher value.
Setting [16] is: H69AR cells + 2 uM doxorubicin, measured here: viability with 2 uM doxorubicin, stronger effect = lower value.
Where [17] appears, read: H69AR cells, compound alone cytotoxicity.

SMILES strings stand for the structures. Results filed as inconclusive are left out. Calls of active or inactive are those of the source.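 The calls were made as follows, unless noted: active = cell viability at or below a set limit in both duplicate runs, the limit being the all-compound median minus 4 SD (cut at about 23% in these data, passing the limit was not always enough); inconclusive = no clear call, values can overlap the other calls; inactive = the rest.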

Consider `CC1Cn2c(nnc2-c2ccc(F)cc2)S1` (stereo not given), for which the viability (commonly a read-out of living cells in per cent, often relative to untreated cells) in [1] was 112%; in test [3], 112% (inactive); in [4], 107% (inactive); in test [5], 93.7% (inactive); in test [6] (setting [16]) it was 95.2%; in test [6] (setting [17]) it was 93.7%. In addition, the viability is 112% (inactive) in test [12] and 101% (inactive) in [13]. Further, in [2], the Her2 level was 105% (inactive). The differential viability (reversal) in [6] (H69AR cells + 2 uM doxorubicin) was -1.42% (inactive). For the same compound, the inhibition (as a rule, the change of the read-out against control, counted positive when it falls) in test [7] was -2.4% (inactive); in test [8], -4% (inactive); in test [14], 1.92% (inactive). For the same compound, the results for the growth inhibition in [9] and in [10] were -9.71% (inactive) and -14.2% (inactive), respectively. The viability increase in [11] is -0.42% (inactive). Also, in [15], the RAM network inhibition is 3.35% (inactive).

For the compound `COc1cccc(C(=O)OCn2nnc3ccccc3c2=O)c1OC`, the viability was 85.5% in test [1]; 85.5% (inactive) in [3]; 97.7% (inactive) in test [4]; 86.9% (inactive) in [5]; 109% in test [6] (setting [16]); 86.9% in test [6] (setting [17]). For the same compound, the viability was 96.5% (inactive) in test [12] and 99.9% (inactive) in [13]. Besides, the Her2 level in [2] is 102% (inactive). Moreover, the differential viability (reversal) in test [6] (H69AR cells + 2 uM doxorubicin) was -22% (inactive). Moreover, the results for the inhibition in test [7], in test [8] and in test [14] were -2.67% (inactive), -3.67% (inactive) and 2.57% (inactive), respectively. Also, the growth inhibition in [9] is 8.45% (inactive); in test [10], 5.07% (inactive). Moreover, the viability increase in [11] is 0.09% (inactive). Besides, in test [15], the RAM network inhibition was -0.62% (inactive).

`CCCCC(NS(=O)(=O)c1ccc(OC)cc1)C(=O)O` (stereo not given): the viability in [1] is 110%; in test [3], 110% (inactive); in test [4], 101% (inactive); in test [5], 98.4% (inactive); in test [6] (setting [16]), 93.9%; in test [6] (setting [17]) it was 98.4%. In addition, the viability is 99.1% (inactive) in [12] and 97.1% (inactive) in test [13]. The Her2 level in [2] was 108% (inactive). Also, in [6] (H69AR cells + 2 uM doxorubicin), the differential viability (reversal) is 4.5% (inactive). Moreover, the inhibition in test [7] is -0.39% (inactive); in test [8], -4.17% (inactive); in test [14], 1.7% (inactive). For the same compound, the values for the growth inhibition in test [9] and in test [10] were -19.3% (inactive) and -7.24% (inactive), respectively. In addition, the viability increase in test [11] was 0.29% (inactive). Moreover, the RAM network inhibition in test [15] was 3.29% (inactive).

`CC(=NCC1CCNCC1)C1=C(O)CC(C)(C)CC1=O`: the viability in test [1] is 79%; in test [3] it was 79% (inactive); in test [4] it was 107% (inactive); in test [5] it was 106% (inactive); in [6] (setting [16]) it was 92.4%; in [6] (setting [17]) it was 106%. Besides, the figures for the viability in test [12] and in [13] were 91.2% (inactive) and 97.3% (inactive), respectively. For the same compound, the Her2 level in test [2] is 95.5% (inactive). Besides, in test [6] (H69AR cells + 2 uM doxorubicin), the differential viability (reversal) is 13.4% (inactive). Besides, the inhibition is -4.73% (inactive) in test [7], 2.3% (inactive) in test [8] and 0.485% (inactive) in test [14]. In addition, the growth inhibition is 10% (inactive) in test [9] and 5.17% (inactive) in test [10]. Besides, the viability increase in test [11] was -2.21% (inactive). Also, the RAM network inhibition in [15] is -1.02% (inactive).

Consider `COc1cccc(NC(=O)c2ccco2)c1`, for which the viability was 99% in test [1]; 99% (inactive) in test [3]; 94.5% (inactive) in test [4]; 94.9% (inactive) in test [5]; 87.2% in test [6] (setting [16]); 94.9% in test [6] (setting [17]). For the same compound, the viability in test [12] is 107% (inactive); in [13] it was 98.7% (inactive). Further, in [2], the Her2 level is 116% (inactive). In [6] (H69AR cells + 2 uM doxorubicin), the differential viability (reversal) was 7.72% (inactive). The inhibition was -3.38% (inactive) in test [7], -4.33% (inactive) in test [8] and 0.235% (inactive) in test [14]. In addition, the growth inhibition is -0.175% (inactive) in test [9] and 6.41% (inactive) in test [10]. For the same compound, in test [11], the viability increase was -4.31% (inactive). The RAM network inhibition in test [15] is -0.82% (inactive).
